# Source: PubChem BioAssay (NCATS)
# Values joined by “and” are separate entries in the source; they are usually repeats but may differ in a detail not shown here. Equal values may be shown once. Records with an inconclusive call do not appear. Where a call stands in place of a potency, no number is given. Some compounds were tested as several samples or in several runs, with calls that do not always agree. Active and inactive are the calls of the source. Calls follow the shape of the dose curve; as a rule, active = well fitted curve in the direction sought with a large enough effect; inconclusive = small, poorly fitted or top-dose-only effect, or another doubt; inactive = no such curve, though single readings can be large; an effect the other way counts as inactive or inconclusive.
# Columns and labels:
# [1] = target: Rap guanine nucleotide exchange factor 3 (Homo sapiens) (UniProt O95398); test: Confirmatory qHTS for antagonist of cAMP-regulated guanine nucleotide exchange factor 3 (EPAC1) (AID 1645880); also: nearly all actives have a fitted effect of over 55% in size; also: potency is read from the fitted curve at half-maximal effect
# Chain of Rap guanine nucleotide exchange factor 3 (Homo sapiens) (O95398 whole entry, looked up): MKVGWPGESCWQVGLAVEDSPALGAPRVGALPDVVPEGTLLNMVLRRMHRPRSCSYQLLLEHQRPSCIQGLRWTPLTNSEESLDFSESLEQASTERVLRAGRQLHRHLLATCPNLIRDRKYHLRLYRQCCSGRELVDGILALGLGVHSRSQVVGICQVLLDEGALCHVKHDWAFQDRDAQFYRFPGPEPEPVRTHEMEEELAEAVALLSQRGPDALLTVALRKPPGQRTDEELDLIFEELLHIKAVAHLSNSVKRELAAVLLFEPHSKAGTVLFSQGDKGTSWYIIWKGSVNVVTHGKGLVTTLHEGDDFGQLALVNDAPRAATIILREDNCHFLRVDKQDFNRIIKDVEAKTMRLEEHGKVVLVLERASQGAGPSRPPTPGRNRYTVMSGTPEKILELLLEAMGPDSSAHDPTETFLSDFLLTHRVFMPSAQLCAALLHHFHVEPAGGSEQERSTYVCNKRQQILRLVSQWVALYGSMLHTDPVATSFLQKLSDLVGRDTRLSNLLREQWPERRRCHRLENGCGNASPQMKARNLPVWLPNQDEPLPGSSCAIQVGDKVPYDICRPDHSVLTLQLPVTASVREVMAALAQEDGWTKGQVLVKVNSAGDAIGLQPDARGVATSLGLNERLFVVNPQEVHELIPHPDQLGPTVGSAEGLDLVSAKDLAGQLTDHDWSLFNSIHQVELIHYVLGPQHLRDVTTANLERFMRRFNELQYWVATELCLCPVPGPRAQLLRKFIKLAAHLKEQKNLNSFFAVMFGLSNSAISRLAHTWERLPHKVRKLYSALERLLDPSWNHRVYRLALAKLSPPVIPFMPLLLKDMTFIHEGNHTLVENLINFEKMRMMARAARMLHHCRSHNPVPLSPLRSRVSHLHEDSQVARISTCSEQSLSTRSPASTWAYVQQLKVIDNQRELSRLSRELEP
# In short: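 Released BODIPY-GDP fluoresces less than Rap1-bound BODIPY-GDP; the signal is followed at 480/540 nm at 5-min intervals over 30 min, after 5 min at room temperature. Reactions contain 100 nM EPAC1, 250 nM RAP1B-BODIPY-GDP and 50 uM GDP; results are normalized to ATA and DMSO.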
# [2] = target: Rap guanine nucleotide exchange factor 3 (Homo sapiens) (UniProt O95398); test: Confirmatory qHTS for agonist of cAMP-regulated guanine nucleotide exchange factor 3 (EPAC1) (AID 1645881); also: nearly all actives have a fitted effect of over 75% in size; also: potency is read from the fitted curve at half-maximal effect;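 as to activation: EPAC1 catalysed release of BODIPY-GDP from Rap1B seen as fluorescence loss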
# [3] = target: Rap guanine nucleotide exchange factor 4 (Homo sapiens) (UniProt Q8WZA2); test: Confirmatory qHTS for agonist of cAMP-regulated guanine nucleotide exchange factor 4 (EPAC2) (AID 1645884);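 also: nucleotide exchange releases bodipy-GDP from Rap1 and this lowers its fluorescence; nearly all actives have a fitted effect of over 65% in size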; also: potency is read from the fitted curve at half-maximal effect
# Chain of Rap guanine nucleotide exchange factor 4 (Homo sapiens) (Q8WZA2 whole entry, looked up): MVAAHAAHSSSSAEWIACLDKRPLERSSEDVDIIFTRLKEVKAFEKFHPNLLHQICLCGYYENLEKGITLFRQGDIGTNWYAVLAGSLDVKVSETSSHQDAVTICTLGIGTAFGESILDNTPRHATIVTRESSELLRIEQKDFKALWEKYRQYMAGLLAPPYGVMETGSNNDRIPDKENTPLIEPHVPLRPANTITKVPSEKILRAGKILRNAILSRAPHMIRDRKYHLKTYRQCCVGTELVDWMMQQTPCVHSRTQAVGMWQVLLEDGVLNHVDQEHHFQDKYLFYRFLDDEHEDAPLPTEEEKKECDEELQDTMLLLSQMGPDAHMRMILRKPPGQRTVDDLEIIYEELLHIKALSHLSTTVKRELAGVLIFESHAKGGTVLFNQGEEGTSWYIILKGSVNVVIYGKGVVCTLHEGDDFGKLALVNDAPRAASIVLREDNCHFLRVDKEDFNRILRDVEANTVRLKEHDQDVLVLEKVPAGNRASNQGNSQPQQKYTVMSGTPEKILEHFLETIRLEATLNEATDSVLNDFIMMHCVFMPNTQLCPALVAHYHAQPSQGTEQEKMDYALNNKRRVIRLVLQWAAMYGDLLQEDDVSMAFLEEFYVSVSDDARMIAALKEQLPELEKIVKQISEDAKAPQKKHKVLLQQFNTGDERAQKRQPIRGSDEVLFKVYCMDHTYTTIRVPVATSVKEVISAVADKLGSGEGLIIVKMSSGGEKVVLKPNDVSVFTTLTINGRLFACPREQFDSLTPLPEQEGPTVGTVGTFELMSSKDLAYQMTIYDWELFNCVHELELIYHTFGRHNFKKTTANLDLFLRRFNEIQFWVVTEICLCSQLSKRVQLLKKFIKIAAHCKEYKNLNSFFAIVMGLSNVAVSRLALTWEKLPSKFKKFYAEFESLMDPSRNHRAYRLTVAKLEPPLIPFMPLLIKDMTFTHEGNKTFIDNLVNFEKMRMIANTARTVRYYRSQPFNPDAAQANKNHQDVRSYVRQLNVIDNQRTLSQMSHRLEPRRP
# [4] = target: Rap guanine nucleotide exchange factor 4 (Homo sapiens) (UniProt Q8WZA2); test: Confirmatory qHTS for antagonist of cAMP-regulated guanine nucleotide exchange factor 4 (EPAC2) (AID 1645885); also: nearly all actives have a fitted effect of over 25% in size; also: potency is read from the fitted curve at half-maximal effect
# [5] = target: Rap guanine nucleotide exchange factor 3 (Homo sapiens) (UniProt O95398); test: Counterscreen qHTS for antagonist of cAMP-regulated guanine nucleotide exchange factor 3 (EPAC1) (AID 1645888)
# In short: (§1)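 Measured: fluorescence of BODIPY-GDP bound to Rap1B, which falls as exchange proceeds. Conditions include 50 uM competing GDP, 5 and 30 min reads, and a later cAMP challenge for antagonist detection.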
# [6] = target: Rap guanine nucleotide exchange factor 3 (Homo sapiens) (UniProt O95398); test: Counterscreen qHTS for agonist of cAMP-regulated guanine nucleotide exchange factor 3 (EPAC1) (AID 1645889); also: nearly all actives have a fitted effect of over 40% in size; also: potency is read from the fitted curve at half-maximal effect
# In short: as §1
Compound,Potency [1],Potency [2],Potency [3],Potency [4],Potency [5],Potency [6],activation [3],"activity change, negative = inhibition [5]",activation [6]
Cc1nc(SC(C)C(=O)NCC2CCCO2)c2cc(-c3ccccc3)sc2n1 (configuration not stated),inactive,inactive,inactive,inactive,inactive,inactive,,,
Cc1nnnn1-c1ccc(CC(=O)O)cc1,inactive,inactive,,inactive,,,"-2.24% [at 17.1 µM, percent relative to cAMP agonist control] (inactive)",-6.83% [at 30.8 µM] (inactive),-1.16% [at 30.8 µM] (inactive)
C=CCn1c(O)c(N=NC(=O)CNC(=O)/C=C/c2ccc(OC)cc2)c2ccccc21,inactive,inactive,inactive,inactive,inactive,inactive,,,
CCOc1ccc(C(C(=O)NC2CCCC2)N(C(=O)c2snc(C(N)=O)c2N)C2CCCC2)cc1 (configuration not stated),inactive,inactive,inactive,inactive,inactive,inactive,,,
O=C(COC(=O)c1c2c(nc3ccccc13)/C(=C/c1ccco1)CC2)NC1CCCC1,30.1 µM (active),inactive,inactive,inactive,inactive,inactive,,,
CC(Oc1ccccc1)C(=O)Nc1nnc(S(=O)(=O)N2CCCCC2)s1 (configuration not stated),inactive,inactive,inactive,inactive,inactive,inactive,,,
COc1cccc(C2=NN(C(C)=O)C(c3cccs3)C2)c1 (configuration not stated),inactive,inactive,inactive,inactive,inactive,inactive,,,
CC(=O)N1CCc2cc(Br)cc(S(=O)(=O)NCCCN(C)Cc3ccccc3)c21,inactive,inactive,inactive,23.9 µM (active),inactive,inactive,,,
O=C(NC1CCC(O)CC1)c1cccc2cccnc12 (configuration not stated),inactive,inactive,inactive,inactive,inactive,inactive,,,
COc1ccc(C2c3c(-c4ccccc4O)n[nH]c3C(=O)N2Cc2ccco2)cc1 (configuration not stated),inactive,inactive,inactive,inactive and 37.9 µM (active),inactive,inactive,,,
CC(OC(=O)CNC(=O)COc1ccccc1)C(=O)N(C)Cc1ccccc1 (configuration not stated),inactive,inactive,,inactive,,,"1.04% [at 17.1 µM, percent relative to cAMP agonist control] (inactive)",-17.7% [at 30.8 µM] (inactive),-1.24% [at 30.8 µM] (inactive)
Cc1cn2c(=O)cc(COc3ccc(C(C)(C)C)cc3)nc2s1,inactive,inactive,inactive,inactive,inactive,inactive,,,
CCOC(=O)c1cc(C(C)(C)C)nc(SC)c1C#N,inactive,inactive,inactive,inactive,inactive,inactive,,,
COc1cc2ccccc2cc1C(=O)N1CC(C)CC(C)C1 (configuration not stated),inactive,inactive,,inactive,,,"1.37% [at 17.1 µM, percent relative to cAMP agonist control] (inactive)",1.39% [at 30.8 µM] (inactive),27.4% [at 30.8 µM] (inactive)
COc1ccc(N2CCN(C(=O)c3noc4c3CCCCC4)CC2)cc1,inactive,inactive,inactive,inactive,inactive,inactive,,,
O=c1c2sccc2nc(SCc2cc(=O)n3cc(Cl)ccc3n2)n1Cc1ccccn1,inactive,inactive,inactive,inactive,inactive,inactive,,,
COc1ccc(CCNC(=O)CCc2nc3sc4c(c3c(=O)[nH]2)CCCC4)cc1,84.9 µM (active),inactive,inactive,4.78 µM (active),inactive,inactive,,,
CSCCC(NS(=O)(=O)c1ccc2c(c1)oc(=O)n2C)C(=O)NC1CCCc2ccccc21 (configuration not stated),inactive,inactive,inactive,inactive,inactive,inactive,,,
N#Cc1cc(C(=O)c2cc(F)ccc2O)cn(-c2nccs2)c1=O,inactive,100 µM (active),112 µM (active),inactive,inactive,39.8 µM (active),,,
Cc1ccc(S(=O)(=O)Nc2ccccc2N2CCCCC2)cc1,inactive,inactive,,inactive,,,"1.85% [at 17.1 µM, percent relative to cAMP agonist control] (inactive)",-22.5% [at 30.8 µM] (inactive),18.9% [at 30.8 µM] (inactive)
O=C(C[n+]1cc(Br)cc2ccccc21)c1ccc(F)cc1,inactive,inactive,,inactive,,,"1.58% [at 17.1 µM, percent relative to cAMP agonist control] (inactive)",9.18% [at 30.8 µM] (inactive),21% [at 30.8 µM] (inactive)
CN1CCN(S(=O)(=O)c2ccc(Nc3ccc(F)cc3)nc2)CC1,inactive,inactive,,inactive,,,"6.27% [at 17.1 µM, percent relative to cAMP agonist control] (inactive)",-5.53% [at 30.8 µM] (inactive),16.5% [at 30.8 µM] (inactive)
